High-throughput results deposited in PubChem BioAssay by several laboratories.
This is a sample that favours compounds with a hit; in the whole collection about 0.82% have one here.
RTF Ca sens inh: cardiac RTF calcium desensitization; P19429+P45379; 340,000 compounds, 0.12% hits; AID 493244; inhibition, % at 7.15 µM; IANBD-labeled cardiac RTF, Ca2+ fluorescence;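 active = inhibition above the mean inhibition of all tested compounds plus 3 SD, cut at about 17% in these data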;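 also: assay run at fixed EC70 calcium of 1.6 mM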
RTF Ca sens act: cardiac RTF calcium sensitization | P19429+P45379 | IANBD-labeled TnC RTF fluorescence at EC20 calcium; 0% EC20 calcium, 100% full calcium | activation, % at 7.2 µM | 340,000 compounds, 0.24% hits | AID 493008;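 active = activation above the mean over all tested compounds plus 3 SD, cut at about 30% in these data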;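 also: rise in fluorescence read as greater calcium sensitivity of cardiac thin filaments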
Keap1-Nrf2 PPI: disrupts human Keap1 binding to Nrf2 peptide; inhibition, % at 9.4 µM; Q14145; 340,000 compounds, 0.15% hits; Keap1 Kelch-Nrf2 peptide fluorescence polarization, 1536-well; AID 504523; in the data active = inhibition above about 12%; inconclusive = no clear call, values can overlap the other calls; inactive = below about 7.3%;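 also: human Keap1 Kelch domain with fluorescein labeled Nrf2 9mer peptide probe; 0% = neutral control wells and 100% = peptide positive control; higher means more block of Keap1 binding to Nrf2 peptide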
E coli Lon inh: inhibits E. coli Lon protease; inhibition, % at 7.94 µM; P0A9M0; purified E. coli Lon protease, fluorescence polarization; 360,000 compounds, 0.42% hits; in the data active = inhibition above about 13%, passing the limit was not always enough;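 also: 0% = enzyme with probe and DMSO and 100% = no enzyme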
Target sequence (P0A9M0 whole entry, looked up): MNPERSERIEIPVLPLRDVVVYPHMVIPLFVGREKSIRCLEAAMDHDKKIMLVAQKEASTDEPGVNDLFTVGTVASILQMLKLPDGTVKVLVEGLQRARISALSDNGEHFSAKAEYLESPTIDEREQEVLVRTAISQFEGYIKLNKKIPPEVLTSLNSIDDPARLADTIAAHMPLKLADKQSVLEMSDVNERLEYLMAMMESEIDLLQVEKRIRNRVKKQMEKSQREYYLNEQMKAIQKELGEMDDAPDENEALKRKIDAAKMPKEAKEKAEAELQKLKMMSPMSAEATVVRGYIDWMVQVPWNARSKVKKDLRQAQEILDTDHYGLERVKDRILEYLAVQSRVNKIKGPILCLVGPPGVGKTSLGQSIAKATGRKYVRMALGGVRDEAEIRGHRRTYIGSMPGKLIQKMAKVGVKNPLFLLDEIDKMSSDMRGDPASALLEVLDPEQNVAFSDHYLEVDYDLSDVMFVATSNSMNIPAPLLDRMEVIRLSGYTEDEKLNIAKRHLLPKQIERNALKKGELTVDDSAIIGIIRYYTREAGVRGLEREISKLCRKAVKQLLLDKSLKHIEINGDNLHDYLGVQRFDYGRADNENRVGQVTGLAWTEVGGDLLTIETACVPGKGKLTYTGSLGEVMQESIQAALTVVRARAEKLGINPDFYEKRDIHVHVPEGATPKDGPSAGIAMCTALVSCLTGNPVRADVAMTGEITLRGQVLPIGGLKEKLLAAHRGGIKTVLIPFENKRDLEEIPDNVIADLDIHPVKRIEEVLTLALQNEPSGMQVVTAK
C-LANA FP: blocks KSHV LANA C-terminal domain binding to DNA | MBP-C-LANA/FAM-LBS DNA binding, fluorescence polarization | inhibition, % at 9 µM | 340,000 compounds, 0.078% hits;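 active = highest replicate inhibition at or above 60% at 9 µM, even if other replicates fall short; inactive = all replicates below 60% inhibition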;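 also: 0% = neutral control wells and 100% = 4 µM acridine orange control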
An asterisk follows results filed as active; i = inactive; ? = inconclusive; . = not tested or not shown; + = active, no number.

SMILES	RTF Ca sens inh	RTF Ca sens act	Keap1-Nrf2 PPI	E coli Lon inh	C-LANA FP
CC(=O)N1CCc2cc(NC(=O)C3(C)CCN3Cc3ccc(C(C)C)cc3)ccc21 (stereo unspecified)	.	.	.	2.4	.
CCOC(=O)/C(=C/C=C1\Sc2ccccc2N1CC)C(C)=O	-219.8	128.2*	-58.8	i	-8.6
CCCCOCCCNC(=O)C[C@@H]1C[C@@]2(C(=O)OCC)CCC=C2N(Cc2cccc3ccccc23)C1=O	.	.	.	9.7	.
O=C(NCc1cccc(C(F)(F)F)c1)c1cccc2c1C(=O)c1ccc(N3CCC(Cc4ccccc4)CC3)cc1S2(=O)=O	-193.5	95.0*	-1.6	-132.4	9.5
COc1ccccc1N1CCN(c2ccc3c(c2)S(=O)(=O)c2cccc(C(=O)NCc4ccc(F)cc4)c2C3=O)CC1	.	.	.	-1.3	.
CCCCNC(=O)c1ccc2nc(CC)c(N(C)Cc3cccs3)n2c1	.	.	.	-4.8	.
O=C(NCCc1ccc(F)cc1)c1cccc2c1C(=O)c1ccc(N3CCC(Cc4ccccc4)CC3)cc1S2(=O)=O	-178.5	117.0*	-5.8	29.5*	14.3
Cn1ccnc1C(O)c1ccccc1 (stereo unspecified)	-0.1	-4.2	-0.5	9.5	0.5
O=C(NCc1ccccc1)C1=C[C@@H](c2coc3ccccc3c2=O)C[C@@H](OCCCCO)O1	3.6	-4.8	-3.3	-12.9	-5.1
CCCCCCCCOc1ccc(C2OC34CCCCC3C(C#N)(C#N)C2(C#N)C(=N)O4)cc1 (stereo unspecified)	-39.6	21.7	27.6*	26.8*	56.3
CCOC(=O)Nc1ccc(NCc2ccc(F)cc2)nc1N	-67.3	71.7*	-5.5	-74.0	16.8
CCOc1ccc(C2C(C#N)=C(N)SC(N)=C2C#N)cc1OCC	-49.8	41.7*	-62.2	-348.8	-4.8
Cc1[nH]n(-c2ccccc2)c(=O)c1C=Nc1ccc2[nH]c(=O)[nH]c2c1	-6.0	4.0	0.5	-9.8	0.6
CC(=O)c1cccc(-c2ccnc3c2CC(C(=O)Nc2ccc(C(C)C)cc2)O3)c1 (stereo unspecified)	.	.	.	0.7	.
CC(NC(=O)/C(C#N)=C/c1ccc([N+](=O)[O-])o1)c1ccccc1 (stereo unspecified)	1.0	7.9	-10.7	-46.6	-0.6
OC[C@@H]1CN(Cc2ccncc2)C[C@H](n2cnc3c(NCc4ccncc4)ncnc32)O1	.	.	.	-10.6	.
CC(=O)NC(=S)Nc1ccc(NC(=S)NC(=O)/C=C/c2ccco2)cc1	2.7	0.7	-2.7	6.1	1.3
C[C@@H]1CN([C@H](C)CO)C(=O)CCCn2nncc2CO[C@H]1CN(C)S(=O)(=O)c1ccc(Oc2ccccc2)nc1	.	.	.	-6.4	.
COC(=O)c1ccc(COc2cccn3c(N(C)C(=O)CCC4CCCC4)c(C)nc23)cc1	.	.	.	-6.6	.
Oc1cc(NCc2ccc(F)cc2)cc2cccnc12	-2.2	1.6	4.4	-11.2	3.5
CC1(C(=O)Nc2nccs2)CCN1C(=O)CC(c1ccccc1)c1ccccc1 (stereo unspecified)	.	.	.	6.8	.
CCN1CCN(c2c(/C=C3\SC(=S)N(Cc4ccco4)C3=O)c(C)c(C#N)c(=O)n2C)CC1	-85.0	62.4*	-26.3	i	1.2
O=C(O)c1cccc2c1C(=O)c1ccc(N3CCCC3)cc1S2(=O)=O	-41.9	35.8*	-32.1	48.0*	8.5
CCCNC(=O)C1(C)CCN(C(=O)c2cccc(Cl)c2)C1 (stereo unspecified)	.	.	.	0.1	.
CC1OC(CCc2cccc(Cl)c2)Cc2[nH]c(=S)[nH]c(=O)c21 (stereo unspecified)	.	.	.	1.5	.
SMILES	RTF Ca sens inh	RTF Ca sens act	Keap1-Nrf2 PPI	E coli Lon inh	C-LANA FP
Cc1cc(C)c(OCC(=O)OCC(=O)NCc2ccco2)c(C)c1	.	.	.	-6.8	.
COC(=O)Cn1c(C)c(/C=C/c2cc[n+](C)cc2)c2ccccc21	-80.4	64.0*	-85.8	-366.8	-29.2
Cc1cc(C)nc(NC(=O)c2c(Cl)cccc2Cl)n1	5.1	-1.5	-1.3	1.3	84.8*
Cc1nn(C)cc1S(=O)(=O)N1CCN(Cc2ccccc2Cl)CC1	-3.2	1.4	-3.8	-10.2	1.4
O=C(NCc1c(Cl)cccc1Cl)c1[nH]c(C(F)(F)F)nc1-c1ccccc1	.	.	.	-16.3	.
CN(C)CCCNc1cc(O)c2ncccc2c1	-21.8	-4.9	22.4*	17.0	23.4
CCCCn1nnnc1C(c1ccccc1)N1CCN(c2ncc(C(F)(F)F)cc2Cl)CC1 (stereo unspecified)	.	.	.	-1.6	.
CN1CCC[C@@H]1CCNC(=O)c1cccc2c1C(=O)c1ccc(N3CCCC3)cc1S2(=O)=O	-27.6	18.2	-33.5	-29.8	-2.5
Cc1nc(-n2[nH]c3c(c2=O)CCCC3)[nH]c(=O)c1Cc1ccccc1	-28.4	32.5*	-24.3	-132.8	-1.9
CCN(CC)C(=O)c1ccc(/C=C/c2c[nH]c3ccccc23)[n+](C)c1	-142.9	140.0*	-180.9	i	-43.3
CC(/C=C/c1ccc(N(C)C)cc1)=N/N=C1/NC(=O)CC(C(=O)Nc2ccc(Cl)cc2)S1 (stereo unspecified)	-4.6	32.3*	0.8	-63.7	1.4
Clc1ccc(Cn2ncc3c(N4CCN(c5ccccc5)CC4)ncnc32)cc1	.	.	.	0.5	.
CN1CCCC(C)(C(=O)Nc2ccc(-n3cccc3)cc2)C1 (stereo unspecified)	.	.	.	-0.3	.
N#C/C(=C/c1ccc(N2CCOCC2)o1)C(=O)NC1CCCCC1	-65.8	50.4*	-119.8	-430.2	-31.0
CCSc1nc(N2CCOCC2)c2c(c1C#N)CC(C)(C)N(C)C2	2.0	-6.9	2.3	-15.0	-2.1
O=C1c2cccc3c([N+](=O)[O-])ccc(c23)C(=O)N1c1ccc(Cl)cn1	-24.4	11.5	-2.4	64.8*	5.3
Cc1ccnc(SCC(=O)c2cc3ccccc3o2)n1	-1.5	-0.3	2.4	3.3	74.2*
OC(c1ccc(F)c(F)c1)c1nc(-c2csc3ccccc23)cs1 (stereo unspecified)	.	.	.	-0.2	.
CC(C)NC(=O)/C(C#N)=C\c1ccc(N(C)C)o1	-85.8	63.6*	-119.3	-435.6	-39.3
Nc1cc(C(=O)O)c(N)c2c1C(=O)c1ccccc1C2=O	-9.2	5.3	?	50.9*	43.2
CCOc1cccc(-c2cnc3cccnn23)c1	.	.	.	1.8	.
C/C(=N\NC(=O)c1cc(-c2ccccn2)nc2ccccc12)c1cccc([N+](=O)[O-])c1	-0.5	6.5	-5.8	7.0	98.2*
COc1ccc(C(=O)Nc2cc(C(C)=O)c(C)oc2=O)cc1	-10.6	0.2	-1.3	-5.1	-0.7
CCOC(=O)/C(=C\c1ccc(N2CCC(c3ccccc3)=N2)cc1)C(C)=O	-65.9	72.2*	0.4	-273.8	5.6
COCCN(CCOC)Cc1c(O)ccc2c1O/C(=C\c1ccc(C)o1)C2=O	-86.2	146.8*	-17.2	-67.4	13.8
O=C(CCSCc1ccc(Cl)cc1)NCc1cccs1	17.8*	-3.2	-0.3	2.6	1.1
CSC(=NS(=O)(=O)c1ccc(N)cc1)NS(=O)(=O)c1cccs1	4.4	-1.1	5.0	-3.9	68.5*
COc1cc(OC)c(OC)cc1/C=C1\Oc2cc(OCC(=O)N3Cc4ccccc4C[C@H]3C(=O)O)ccc2C1=O	-66.3	32.1*	-87.9	-266.0	-31.4
